LEDGF integ inh = blockers of LEDGF/p75-dependent integrase strand transfer – biochemical, TR-FRET, high throughput, primary screen. AID 743269, 2014. TR-FRET IN-LEDGF/p75 DNA integration, Eu/Cy5. inhibition, % at 3.7 µM. HIV-1 integrase (with human LEDGF/p75). 370,000 tested, 0.64% active;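 active = inhibition above the screen-wide mean plus 3 SD, cut at about 13% in these data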;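 note: signal is the Cy5 over europium emission ratio at 671 and 618 nm; 0% = plate median of compound wells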
MBD2 inh = inhibitors of MBD2 binding to methylated DNA, primary screen, biochemical, TR-FRET, DNA-binding domain, human; Methyl-CpG-binding domain protein 2 (Homo sapiens), Q9UBB5; MBD2 binding to methylated oligonucleotide; inhibition, % at 4.4 µM; 370,000 tested, 0.31% active; AID 686964, 2013; in the data active = inhibition above about 13%
DNMT1 inh = human DNMT1 methyltransferase inhibitors, primary screen, biochemical, molecular beacon, fluorescence, HinP1I cleavage, uHTS; DNA (cytosine-5)-methyltransferase 1 (Homo sapiens), P26358; inhibition (reported as % activation of signal), % at 10 µM; 360,000 tested, 0.83% active; AID 588458, 2011; in the data active = inhibition above about 50%
UHRF1 MBD2 ctr = UHRF1 methylated DNA binding inhibitors, primary screen, counter-screen for MBD2 inhibitor project, biochemical, TR-FRET, human UHRF1, single concentration. inhibition, % at 4.4 µM. E3 ubiquitin-protein ligase UHRF1 (Homo sapiens), Q96T88. 370,000 tested, 0.75% active. UHRF1 binding to methylated oligo; in the data active = inhibition above about 21%;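 note: UHRF1 SRA domain binding a hemimethylated CpG hairpin DNA probe; 0% = median of test compound wells and 100% = reference inhibitor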
PG9 Ab binder = binders of HIV-1 gp120 antibody PG9, primary screen, biochemical, TR-FRET. inhibition, % at 6.7 µM. TR-FRET gp120-PG9 antibody binding. AID 624416, 2012. 360,000 tested, 0.43% active; in the data active = inhibition above about 8.5%
rCAG binder = binders of r(CAG) RNA repeats, primary screen, biochemical, fluorescence. inhibition, % at 3 µM. 370,000 tested, 1.3% active. AID 651821, 2012. r(CAG) RNA repeat, TO-PRO-1 dye displacement fluorescence;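 active = inhibition above the plate cutoff, the mean of all test compounds on that plate plus 3 SD, cut at about 35% in these data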;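 note: 0% = DMSO alone and 100% = 100 µM mitoxantrone as full dye displacement; higher means more dye released from RNA so lower well fluorescence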
IN multimer up = HIV-1 IN multimer formation enhancers, counter-screen for LEDGF/p75 integration inhibitor project, biochemical, TR-FRET; shares compounds with LEDGF integ inh; TR-FRET HIV-1 integrase multimerization; activation, % at 7.7 µM; 2,000 tested, 17% active; AID 1053131, 2014; in the data active = activation above about 8.9%
TRFRET interf = TR-FRET optical interference artefacts, confirmation, artefact control for LEDGF/p75-dependent integration inhibitor project, biochemical, HIV-1 IN multimerization | shares compounds with LEDGF integ inh | inhibition, % at 7.7 µM | AID 1053135, 2014 | 2,000 tested, under 10 active | TR-FRET optical interference counterscreen;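 active = inhibition above the mean over all tested compounds plus 3 SD, which no compound reached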;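 note: 0% = integrase with antibodies and DMSO and 100% = antibodies without integrase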
LEDGF integ conf = inhibitors of HIV-1 IN-LEDGF/p75 DNA integration, confirmation, biochemical, TR-FRET. shares compounds with LEDGF integ inh. TR-FRET LEDGF/p75-dependent HIV-1 integration. inhibition, % at 3.7 µM. 2,000 tested, 36% active. AID 1053136, 2014; in the data active = inhibition above about 14%
The depositor's hits bear a star; . = no result shown. Most compounds without a hit are left out; they make up all but 3.5% or so of the library.

SMILES	LEDGF integ inh	MBD2 inh	DNMT1 inh	UHRF1 MBD2 ctr	PG9 Ab binder	rCAG binder	IN multimer up	TRFRET interf	LEDGF integ conf
CC(=O)c1cn(CC(=O)Nc2cccc(C)c2C)c2ccccc12	1	5	1	18	-1	-1	.	.	.
Cc1nc2cc(C)c(C)cc2s1	0	-2	0	1	0	2	.	.	.
COc1ccc(-c2csc(C)n2)cc1OC	4	-3	1	-1	0	-4	.	.	.
O=Cc1coc2ccc3ccccc3c2c1=O	16*	0	3	2	0	6	0	0	54*
COc1ccc(Cn2cc(CN3[C@@H](CC(C)C)COc4cccc(F)c4S3(=O)=O)nn2)cc1	-3	4	.	-2	.	11	.	.	.
O=C(OC12CCCN(C1)/C(=C/c1ccc(Cl)cc1)C2)c1ccno1 (configuration not stated)	-2	2	.	0	.	3	.	.	.
C[n+]1c(-c2ccccc2)cc2c(=Cc3ccccc3)c3ccccc3n21	28*	-10	50*	6	-2	10	4	-14	45*
COCCOC(=O)C1=C(C)N(c2ccccc2)C(=S)NC1c1ccccc1C(F)(F)F (configuration not stated)	0	1	0	-1	-1	-3	.	.	.
CCc1ccc2c(c1)C(NC(C)=O)C(=O)N2CCN1CCOCC1 (configuration not stated)	15*	-9	3	-2	0	-4	-1	3	33*
CCN(CC)CCCNC(=S)N(CCCO)Cc1cc2cc3c(cc2[nH]c1=O)OCO3	-1	-4	-5	2	-2	-3	.	.	.
C/C(=C\C(=O)c1ccccc1)Nc1ccc(N2CCOCC2)cc1	22*	-5	-17	1	-2	1	3	-11	-7
COc1ccc(C2C(C(C)=O)=C(C)N=c3s/c(=C\c4ccco4)c(=O)n32)c(OC)c1 (configuration not stated)	15*	-2	-20	-3	-2	15	-1	7	0
COCC(=O)N1CCC(Oc2ccc(C(=O)N3CCCCCC3)cc2)CC1	28*	2	0	1	-3	-5	-1	4	0
CCN(CCCn1c(=S)[nH]c2ncccc2c1=O)c1ccccc1	2	2	1	2	-1	2	.	.	.
CCC(Sc1nc(-c2ccccc2)cc(=O)[nH]1)C(=O)O (configuration not stated)	1	3	4	-2	5	2	.	.	.
O=c1[nH]c(COc2ccccc2)nc2ccccc12	0	0	0	4	-1	-2	.	.	.
COC(=O)CCC[C@H](C)[C@@H](NS(=O)(=O)c1ccc(C)cc1)C(C)(C)C	40*	9	.	1	1	-2	0	-2	-5
Cc1cc(NC(=O)CSc2nnc(-c3ccncc3)n2Cc2ccccc2)n(-c2ccccc2)n1	70*	2	0	2	1	-5	0	2	-4
COc1ccccc1Nc1nc(N)nc(CN2CCC(Cc3ccccc3)CC2)n1	15*	10	-1	9	0	-6	0	2	6
N#CC(CC(=O)OCc1ccccc1)NC(=O)OCc1ccccc1 (configuration not stated)	33*	1	0	0	0	-1	-1	6	-3
Cc1c(NC(=O)c2cccc(NC(=O)Cc3ccc(F)cc3)c2)c(=O)n(-c2ccccc2)n1C	19*	1	2	0	1	4	0	-2	-5
CC(=O)c1cccc(-c2ccc3c(c2)C(C)(Cc2ccc(S(C)(=O)=O)cc2)C(=O)N3)c1 (configuration not stated)	48*	-5	4	0	2	2	0	3	-2
COc1ccc(OC)c(C(=O)CSc2nnc(SCc3cccc4ccccc34)s2)c1	-2	0	.	-1	.	9	.	.	.
Nn1cnnc1N/N=C/c1ccc(Cl)c([N+](=O)[O-])c1	44*	3	-7	10	0	7	1	-3	7
CC(Cc1ccccc1)NC(=O)CN1C(=O)c2ccccc2S1(=O)=O (configuration not stated)	82*	2	0	-4	1	0	1	-3	-5
SMILES	LEDGF integ inh	MBD2 inh	DNMT1 inh	UHRF1 MBD2 ctr	PG9 Ab binder	rCAG binder	IN multimer up	TRFRET interf	LEDGF integ conf
C=CCN1CCN(C(c2ccccc2)c2nnnn2CCC(C)C)CC1 (configuration not stated)	56*	1	0	0	-1	-10	-4	16	-1
C=CCc1c(C)nc(-c2ccccc2)nc1N/N=C/c1ccccc1	53*	2	0	-4	-1	-3	-1	5	25*
Cc1cc(C)c2c(N)c(S(=O)c3ccc(C(C)(C)C)cc3)sc2n1 (configuration not stated)	36*	-1	-4	1	-1	4	1	-4	-4
NCCN1CCN(S(=O)(=O)c2ccc3c(c2)CCN3C(=O)C2CCC2)CC1	0	2	.	-3	.	1	.	.	.
Cc1ccc(N=Cc2cccc(O)c2O)c(C)c1	31*	-6	-6	-3	-1	15	1	-3	75*
CC(=O)c1cccc(N(CC(=O)NC2CCCCC2)C(=O)CCC(=O)Nc2nc(C)cs2)c1	-2	1	-1	-1	-1	-7	.	.	.
N#C/C(C(=O)N1CCCCC1)=C1\Nc2ccccc2S1	-9	-1	0	0	-6	2	.	.	.
CCCCCN(C(=O)CCC(=O)OCC(=O)N1CCCCC1CC)c1c(N)n(CCCC)c(=O)[nH]c1=O (configuration not stated)	-5	1	1	-1	1	-1	.	.	.

Screening data from PubChem BioAssay.
